NPR1 antag – antagonists of human natriuretic peptide receptor Npr1. HEK293 hNpr1 GloSensor cGMP, ANP-stimulated luminescence. P16066. Potency, µM (highest dose often 46.3 µM), usual class: inhibitors. hit rate 1.6% among 76,000. AID 1347048; calls by dose curve; also: nearly all actives have a fitted effect of over 60% in size
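Compound pre-incubated 30 min at room temperature on GloSensor-loaded HEK293 cells stably carrying hNpr1 and the pGS-40F cGMP biosensor. Stimulation uses hNppA at 0.1 nM final; luminescence is taken at baseline and 20 min post-agonist.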
3T3 cytotox – cytotoxic compounds in NIH 3T3 cells; Potency, µM (top dose mostly 96.7 µM), usual class: inhibitors; AID 1345082; NIH 3T3 viability, CellTiter-Glo ATP luminescence, 48-72 h; hit rate 4.3% among 94,000; also: nearly all actives have a fitted effect of over 55% in size
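NIH 3T3 cells at 400 cells/well received 23 nL of compound by pintool and were incubated 48 or 72 h at 37 °C. Viability was read as ATP-coupled CellTiter-Glo luminescence.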
HEK cytotox – cytotoxic compounds in HEK 293 cells | Potency, µM (doses to about 115 µM), most hits filed as inhibitors | HEK 293 viability, ATP luminescence (CellTiter-Glo), 48-72 h | hit rate 6.6% among 94,000; also: nearly all actives have a fitted effect of over 60% in size
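qHTS cytotoxicity; HEK 293, 250 cells/well; compound pinned; 48 or 72 hr, 37 degree Celsius, 5% CO2, 95% humidity; CellTiter-Glo, 10 min RT; luminescence (ATP).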
FLuc inh-1 – Photinus pyralis luciferase inhibition; purified P. pyralis luciferase, luminescence, biochemical; Potency, µM (doses to about 115 µM), most hits filed as inhibitors; hit rate 2.5% among 76,000; also: nearly all actives have a fitted effect of over 65% in size
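Inhibitors were tested against purified firefly luciferase in a biochemical, low-substrate format (both substrates at 10uM) and luminescence measured with a CCD imager.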
GPT2 inhibitor – inhibitors of human GPT2 alanine aminotransferase; Potency, µM (top dose mostly 57.7 µM), most hits filed as inhibitors; hit rate 0.25% among 100,000; Q8TD30; Recombinant GPT2, coupled pyruvate oxidase/HRP Amplex Red fluorescence; AID 1671188; also: nearly all actives have a fitted effect of over 60% in size
Target sequence (Q8TD30 whole entry, looked up): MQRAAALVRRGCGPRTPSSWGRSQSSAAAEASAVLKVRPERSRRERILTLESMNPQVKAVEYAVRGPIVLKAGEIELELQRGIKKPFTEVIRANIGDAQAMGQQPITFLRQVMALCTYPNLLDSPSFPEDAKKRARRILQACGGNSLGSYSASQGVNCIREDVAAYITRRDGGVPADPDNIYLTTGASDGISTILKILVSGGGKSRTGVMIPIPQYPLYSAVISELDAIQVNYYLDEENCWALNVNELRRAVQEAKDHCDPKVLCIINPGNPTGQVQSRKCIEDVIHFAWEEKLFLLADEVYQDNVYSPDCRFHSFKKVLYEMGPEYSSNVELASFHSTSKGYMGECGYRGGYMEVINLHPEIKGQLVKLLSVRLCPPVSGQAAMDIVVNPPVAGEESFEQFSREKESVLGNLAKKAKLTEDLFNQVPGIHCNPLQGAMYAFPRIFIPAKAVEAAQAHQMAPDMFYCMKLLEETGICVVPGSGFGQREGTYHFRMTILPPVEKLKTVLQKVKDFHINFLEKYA
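Fluorescence read-out: pyruvate from GPT2 turnover coupled to pyruvate oxidase, HRP and Amplex Red (0.2mM ThPP, 0.2U/mL PO and HRP, 50uM Amplex final). Substrates 250uM a-KG, 2mM L-alanine; enzyme 10ng/uL; 30 min RT.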
FLuc SDR -ATP – binders stabilizing firefly luciferase, without ATP. shares compounds with FLuc inh-1. Purified FLuc-C-HiBiT, Nano-Glo HiBiT luminescence, no ATP. Potency, µM (highest dose often 32.7 µM), actives largely listed as activators. hit rate 7.8% among 1,300. AID 1963318; also: nearly all actives have a fitted effect of over 55% in size
FLuc SDR ATP – stabilizes firefly luciferase with ATP present. shares compounds with FLuc inh-1. purified FLuc-C-HiBiT + ATP, HiBiT complementation luminescence. Potency, µM (top dose mostly 32.7 µM), actives largely listed as activators. hit rate 8.7% among 1,300;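 also: signal reports ligand binding via conformational change of the enzyme rather than luciferase catalysis; nearly all actives have a fitted effect of over 55% in size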
FLuc inh-2 – inhibitors of firefly luciferase enzymatic activity. purified FLuc-C-HiBiT enzyme, luciferin luminescence. hit rate 42% among 1,300. Potency, µM (highest dose often 32.7 µM), actives largely listed as inhibitors. AID 1963320. shares compounds with FLuc inh-1; also: nearly all actives have a fitted effect of over 70% in size
Each line names hits and unclear results; the compound was inactive in the other large screens (follow-up assays come after a bar, where shown). A selection: hits, their analogues and other compounds. The true share with any hit is near 10%. Unless noted, calls follow the shape of the dose curve; as a rule, active = well fitted curve in the direction sought with a large enough effect; inconclusive = small, poorly fitted or top-dose-only effect, or another doubt; inactive = no such curve, though single readings can be large; an effect the other way counts as inactive or inconclusive.

O=C1c2cnc(-c3cccc(C(F)(F)F)c3)nc2OCCN1CC1CC1	NPR1 antag inconclusive, 3T3 cytotox inconclusive, HEK cytotox inconclusive, FLuc inh-1 3.2µM | FLuc SDR -ATP inconclusive | FLuc SDR ATP inconclusive | FLuc inh-2 9µM
CN(C)C(=O)N1CCC(C(=O)N2CCC(N3Cc4cccn4C3=O)CC2)CC1	none (no result: NPR1 antag, FLuc inh-1)
COc1cccc(-c2cccc(C(=O)N3CCCC3C(=O)N3CCOCC3)c2)c1 (centres undefined)	none (no result: NPR1 antag, FLuc inh-1)
COCCNC(=O)C[C@@H]1C[C@H]2O[C@H](CNCc3ncccc3C)[C@@H](O)[C@H]2O1	none
Cc1ccccc1CN1CC[C@H](c2nc3ccc(F)cc3[nH]2)C1	NPR1 antag inconclusive, 3T3 cytotox inconclusive, HEK cytotox 35µM, FLuc inh-1 14µM | FLuc SDR -ATP inactive | FLuc SDR ATP inactive | FLuc inh-2 inconclusive
COc1ccc(CN2CCNc3cc(-c4ccccc4)ncc3C2)cn1	3T3 cytotox inconclusive, HEK cytotox inconclusive, FLuc inh-1 14µM | FLuc SDR -ATP inactive | FLuc SDR ATP inactive | FLuc inh-2 inconclusive
Fc1ccc(-c2cc3c(cn2)CN(Cc2ccncc2)CCN3)cc1Cl	NPR1 antag inconclusive, 3T3 cytotox inconclusive, HEK cytotox 56µM, FLuc inh-1 1.8µM | FLuc SDR -ATP inactive | FLuc SDR ATP inactive | FLuc inh-2 18µM
c1ccc(-c2cn3c(n2)CO[C@@H](CNCc2cccs2)C3)cc1	HEK cytotox inconclusive, FLuc inh-1 5.6µM | FLuc SDR -ATP inactive | FLuc SDR ATP inactive | FLuc inh-2 inconclusive
COc1ccc(C(=O)Nc2cc(C(C)C)c(O)c(S(=O)(=O)c3ccc(Cl)cc3)c2C)cc1	none (no result: NPR1 antag, 3T3 cytotox, HEK cytotox, FLuc inh-1, GPT2 inhibitor) | FLuc SDR -ATP inactive | FLuc SDR ATP inactive | FLuc inh-2 inconclusive
CN1CCOc2nc(-c3cccc(OC(F)(F)F)c3)ncc2C1=O	NPR1 antag inconclusive, 3T3 cytotox inconclusive, HEK cytotox inconclusive, FLuc inh-1 3.2µM | FLuc SDR -ATP inactive | FLuc SDR ATP inconclusive | FLuc inh-2 inconclusive
O=C1c2cnc(-c3cccc(CO)c3)nc2OCCN1c1cccc(C(F)(F)F)c1	NPR1 antag inconclusive, 3T3 cytotox 18µM, HEK cytotox inconclusive, FLuc inh-1 11µM | FLuc SDR -ATP inactive | FLuc SDR ATP inactive | FLuc inh-2 inconclusive
Cc1ccccc1CN1CC[C@H](c2nc3ccccc3s2)C1	3T3 cytotox inconclusive, HEK cytotox 71µM, FLuc inh-1 7.9µM | FLuc SDR -ATP inactive | FLuc SDR ATP inactive | FLuc inh-2 inconclusive
COc1ccc(-c2cc3c(cn2)CN(Cc2ccncc2)CCN3)cc1	NPR1 antag inconclusive, 3T3 cytotox inconclusive, HEK cytotox inconclusive, FLuc inh-1 3.2µM | FLuc SDR -ATP inactive | FLuc SDR ATP inconclusive | FLuc inh-2 inconclusive
COCCCNC(=O)C(NC(=O)c1ccc(C)cc1)C1CCN(C(=O)c2cccs2)CC1 (centres undefined)	3T3 cytotox inconclusive, GPT2 inhibitor inconclusive
Cc1oc(-c2cccc(C(F)(F)F)c2)nc1CN1CCCC(CO)C1 (centres undefined)	HEK cytotox inconclusive
CN1CCN(C(=O)c2cc3c(s2)CCN(C(=O)c2ccc(Cl)cc2)C3)CC1	3T3 cytotox inconclusive, HEK cytotox inconclusive
COc1ccc(OC)c(-c2nc3ccc(OC)cc3s2)c1	none (no result: NPR1 antag, 3T3 cytotox, HEK cytotox, FLuc inh-1, GPT2 inhibitor) | FLuc SDR -ATP inactive | FLuc SDR ATP inactive | FLuc inh-2 inconclusive
CCNc1cc(N2CCC(CCC(=O)N(CC)CC)CC2)ncn1	HEK cytotox inconclusive
O=C(NCc1ccncc1)C1c2ccccc2C(=O)N(Cc2ccccc2)C12CCCC2 (centres undefined)	3T3 cytotox inconclusive, HEK cytotox inconclusive
CCc1cccc(NC(=O)C2CCN(C(=O)c3ncn4c3COC(c3ccccc3)C4)CC2)c1 (centres undefined)	NPR1 antag inconclusive, FLuc inh-1 3.5µM | FLuc SDR -ATP inactive | FLuc SDR ATP 1.2µM | FLuc inh-2 1.8µM
CCOc1ccc(NC(=O)C2CCN(C(=O)c3ncn4c3COC(c3ccccc3)C4)CC2)cc1 (centres undefined)	FLuc inh-1 13µM | FLuc SDR -ATP inactive | FLuc SDR ATP inconclusive | FLuc inh-2 7µM
Oc1c(Br)cc(Br)cc1-c1nc2ccccc2s1	none (no result: NPR1 antag, 3T3 cytotox, HEK cytotox, FLuc inh-1, GPT2 inhibitor) | FLuc SDR -ATP inactive | FLuc SDR ATP inactive | FLuc inh-2 inconclusive
CCOC(=O)C1(Cc2ccccc2Cl)CCN(Cc2cccnc2)CC1	3T3 cytotox inconclusive, HEK cytotox inconclusive
COc1ccc(CCC(=O)N2CC(N(Cc3cccnc3)S(C)(=O)=O)C2)cc1	GPT2 inhibitor inconclusive (no result: NPR1 antag, FLuc inh-1)
CC(C)c1ccc(NC(=O)C2CCN(C(=O)c3ncn4c3COC(c3ccccc3)C4)CC2)cc1 (centres undefined)	FLuc inh-1 2.5µM | FLuc SDR -ATP inactive | FLuc SDR ATP inconclusive | FLuc inh-2 3.5µM
Clc1ccccc1C1(c2ccnc(NC3CC3)n2)CCNCC1	3T3 cytotox inconclusive, HEK cytotox inconclusive
CCCN1CCN(C(=O)c2c(C)sc3ccn(CC(C)C)c(=O)c23)CC1	none
O=C(c1ccc(F)cc1)N1Cc2[nH]cnc2C[C@H]1c1nc(-c2ccc(Cl)cc2)no1	3T3 cytotox inconclusive, HEK cytotox inconclusive
COc1cccc(-c2ccc(C(=O)N3CCC(NC(=O)C4CCCC4)CC3)cc2)c1	3T3 cytotox inconclusive, HEK cytotox inconclusive (no result: NPR1 antag, FLuc inh-1)
NC(=O)CNC(=O)c1cc2c(s1)CCN(C(=O)c1ccc(Cl)cc1)C2	GPT2 inhibitor inconclusive
Cc1ccc2nc([C@H]3CCN(Cc4cccs4)C3)[nH]c2c1	3T3 cytotox inconclusive, HEK cytotox 56µM, FLuc inh-1 7.1µM | FLuc SDR -ATP inactive | FLuc SDR ATP inactive | FLuc inh-2 inconclusive
COc1cccc(CNC(=O)c2ccc(-c3ccc(N4CCSCC4)nc3)cc2)c1	NPR1 antag inconclusive, HEK cytotox inconclusive, FLuc inh-1 inconclusive
O=C(Nc1ccc(F)c(F)c1)C1CCN(C(=O)c2ncn3c2COC(c2ccccc2)C3)CC1 (centres undefined)	NPR1 antag inconclusive, FLuc inh-1 1µM | FLuc SDR -ATP inactive | FLuc SDR ATP 0.56µM | FLuc inh-2 0.99µM
CCOc1ccccc1CN1CCC2(CC1)CC1C(=O)N(CC)C(=O)N1C2 (centres undefined)	none
CC(C)c1cccc(NC(=O)C2CCN(C(=O)c3ncn4c3COC(c3ccccc3)C4)CC2)c1 (centres undefined)	HEK cytotox inconclusive, FLuc inh-1 3.5µM | FLuc SDR -ATP inactive | FLuc SDR ATP inconclusive | FLuc inh-2 7.9µM
O=C(Nc1ccc(Cl)cc1)N1CCCC(C(=O)N2CCC(c3nc4ncccc4[nH]3)CC2)C1 (centres undefined)	3T3 cytotox inconclusive (no result: NPR1 antag, FLuc inh-1)
